High-throughput results: PubChem BioAssay, The Scripps Research Institute Molecular Screening Center
GPR151 ag – activates the human receptor GPR151; PathHunter beta-arrestin GPR151 cells, luminescence; activation, % at 11.2 µM; 650,000 tested, 1% active; in the data active means activation above about 4.9%;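 further: 0% = median of compound wells and 100% = cells with positive control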
FBW7 activator – human FBW7 E3 ligase activation, primary screen; 650,000 tested, 0.13% active; AlphaScreen FBW7–phospho-cyclin E peptide binding, activator screen; normalized activity (activation), % at 26.1 µM; Q969H0; in the data active means normalized activity above about 1.9%;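 further: purified mutant Fbw7 with reduced substrate affinity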
MITF primary – human MITF inhibition, primary screen | AlphaScreen MITF homodimerization, bead proximity signal | AID 1259374 | inhibition, % at 2.6 µM | 650,000 tested, 0.91% active; in the data active means inhibition above about 50%;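 further: 0% = vehicle wells with protein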
Target sequence (O75030 whole entry, looked up): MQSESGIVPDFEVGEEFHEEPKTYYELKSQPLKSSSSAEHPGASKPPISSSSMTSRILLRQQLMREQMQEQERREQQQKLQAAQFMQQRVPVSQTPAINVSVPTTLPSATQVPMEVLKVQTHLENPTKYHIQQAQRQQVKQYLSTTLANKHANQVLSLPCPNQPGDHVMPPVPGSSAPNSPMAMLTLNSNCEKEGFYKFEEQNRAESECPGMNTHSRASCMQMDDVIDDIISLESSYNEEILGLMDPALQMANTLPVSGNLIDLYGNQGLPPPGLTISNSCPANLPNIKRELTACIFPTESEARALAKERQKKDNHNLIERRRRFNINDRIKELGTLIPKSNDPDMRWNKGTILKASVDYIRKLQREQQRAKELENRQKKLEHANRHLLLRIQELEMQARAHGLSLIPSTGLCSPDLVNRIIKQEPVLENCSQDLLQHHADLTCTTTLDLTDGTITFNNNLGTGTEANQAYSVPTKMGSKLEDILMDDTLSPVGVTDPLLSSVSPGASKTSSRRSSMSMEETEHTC
TEAD-YAP block – TEAD-YAP interaction inhibition; inhibition, % at 9.12 µM; 640,000 tested, 1.4% active; HEK-TIYL cells, TEAD-Gal4/YAP UAS-luciferase luminescence; in the data active means inhibition above about 32%;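 further: 0% = median of test compound wells and 100% = reference inhibitor wells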
* marks the source's active call; other numbers are inactive results. Most compounds without a hit are left out; they make up all but 3.5% or so of the library.

`COc1cc(N2C(=O)NC(=O)/C(=C\c3ccc(N(C)C)cc3)C2=O)cc(OC)c1OC` gave GPR151 ag 0, FBW7 activator 2.5*, MITF primary 2 and TEAD-YAP block 2.
`COc1ccc(-c2csc(NC(=O)c3ccc(C)cc3)c2C(=O)O)cc1` gave GPR151 ag 0, FBW7 activator 0, MITF primary 4 and TEAD-YAP block 47*.
`CCCCOc1ccc(NC(=O)CSc2nc3ccc(NC(=O)c4ccccc4Cl)cc3s2)cc1` gave GPR151 ag 0, FBW7 activator 0, MITF primary -27 and TEAD-YAP block -10.
Cc1c(-c2cnn(C)c2)ccc2cnc(Nc3ccc(-n4cnc(N5CCOCC5)n4)cc3)nc12 was read as GPR151 ag 2, FBW7 activator 0, MITF primary 14 and TEAD-YAP block 29.
`CCOc1ccc(-c2noc(CCC(=O)O)n2)cc1` gave GPR151 ag 0, FBW7 activator 0, MITF primary -18 and TEAD-YAP block 50*.
COc1cccc(/C=C2/NC(=O)N(c3ccccc3)C2=O)c1O was read as GPR151 ag -7, FBW7 activator 0, MITF primary -11 and TEAD-YAP block 35*.
For CC1=NN(c2nc(-c3cccc(Cl)c3)cs2)C(=O)C1 the results were GPR151 ag 0, FBW7 activator 0, MITF primary 1 and TEAD-YAP block 6.
Screening CCC[n+]1cccc2ccc3cccnc3c21 returned GPR151 ag -1, FBW7 activator 0, MITF primary 11 and TEAD-YAP block 54*.
Screening O=C(Cc1ccc2c(c1)OCCO2)Nc1ccc2ccccc2c1 returned GPR151 ag 0, FBW7 activator 0, MITF primary 0 and TEAD-YAP block 42*.
`N#CC1=C(SCC(=O)Nc2ccc(Br)cc2)NC(=O)CC1c1ccc(O)cc1` (stereo not given) gave GPR151 ag 0, FBW7 activator 0, MITF primary 14 and TEAD-YAP block 39*.
`COCCNC(=O)/C(C#N)=C/c1cc(C)n(-c2ccccc2)c1C` gave GPR151 ag 0, FBW7 activator 0, MITF primary 1 and TEAD-YAP block 65*.
Screening CCc1cc2c(SCC(=O)NCc3ccco3)ncnc2s1 returned GPR151 ag 3, FBW7 activator 0, MITF primary -11 and TEAD-YAP block 4.
`Cc1ccc(NC(=O)Cn2c(-n3nc(C)cc3C)nc(C)cc2=O)cc1` gave GPR151 ag -1, FBW7 activator 1, MITF primary 4 and TEAD-YAP block 43*.
For O=C1NN(c2ccc(I)cc2)C(=O)/C1=C\c1ccccc1O the results were GPR151 ag -1, FBW7 activator 0, MITF primary 54* and TEAD-YAP block 0.
`Cc1cc2nc3ccc(N(C)C)cc3nc2cc1N` gave GPR151 ag -6, FBW7 activator 0, MITF primary 58* and TEAD-YAP block 32*.
`COc1ccc(CCNC(=O)CCn2cnc3cc(C)c(C)cc32)cc1OC` gave GPR151 ag 1, FBW7 activator 0, MITF primary -1 and TEAD-YAP block 6.
Screening CN(C)c1ccc(/C=N/NC(=S)Nc2cccc(C(=O)O)c2)cc1 returned GPR151 ag 1, FBW7 activator 0, MITF primary -7 and TEAD-YAP block 64*.
For Cc1cc(/C=C(\C#N)C(=O)N2CCOCC2)c(C)n1-c1ccccc1 the results were GPR151 ag -3, FBW7 activator 0, MITF primary 2 and TEAD-YAP block 71*.
For Cc1nc(C#N)c(N/N=C/c2ccc(N(C)C)cc2)o1 the results were GPR151 ag -2, FBW7 activator 0, MITF primary 3 and TEAD-YAP block 33*.
O=C(Nc1nc2ccccc2s1)c1ccc(Cl)cc1Cl was read as GPR151 ag -8, FBW7 activator 0, MITF primary -7 and TEAD-YAP block 81*.
`COc1cccc2sc(Nc3nc(-c4ccccn4)cs3)nc12` gave GPR151 ag 0, FBW7 activator -2, MITF primary -3 and TEAD-YAP block 63*.
Screening N/C(=N\N=C\c1c(O)ccc2ccccc12)c1ccccn1 returned GPR151 ag -2, FBW7 activator -1, MITF primary 11 and TEAD-YAP block 60*.
For CCOC(=O)c1c(NC(=O)/C=C/C(N)=O)sc2c1CCCC2 the results were GPR151 ag -1, FBW7 activator 1, MITF primary 5 and TEAD-YAP block 43*.
For COc1ccc(CN2CCN(C3CCCC(C)C3)CC2)c(OC)c1 (stereo not given) the results were GPR151 ag 0, FBW7 activator 0, MITF primary 33 and TEAD-YAP block 6.
Screening Cc1cc(C)c2cc3c(N)c(C(=O)Nc4nccs4)sc3nc2c1 returned GPR151 ag -1, FBW7 activator 5.4*, MITF primary 5 and TEAD-YAP block -16.
`COC(=O)CSC1=C(C#N)C(c2cccc(F)c2)CC(=O)N1` (stereo not given) gave GPR151 ag 1, FBW7 activator 0, MITF primary 20 and TEAD-YAP block 46*.
Screening OCc1cccc(-c2cnn3c(NCCCN4CCOCC4)ccnc23)c1 returned GPR151 ag -1, FBW7 activator 0, MITF primary -4 and TEAD-YAP block 28.
Screening CCN(C(C)=O)C1=C(N2CCCC2)C(=O)c2ccccc2C1=O returned GPR151 ag -2, FBW7 activator 0, MITF primary 11 and TEAD-YAP block 84*.
For O=C(CCC(=O)N(Cc1ccccc1)Cc1ccccc1)Nc1ccc2c(c1)OCO2 the results were GPR151 ag -1, FBW7 activator 0, MITF primary -8 and TEAD-YAP block 5.
Screening COc1cc(CN2CCCN(C)CC2)cc2c1OCO2 returned GPR151 ag 1, FBW7 activator 1, MITF primary 39 and TEAD-YAP block 12.
`O=C(OC1CCOC1=O)c1ccc(S(=O)(=O)N2CCCC2)cc1` (stereo not given) gave GPR151 ag -2, FBW7 activator 0, MITF primary 0 and TEAD-YAP block -9.
CC(=O)N1CCC(C(=O)Nc2ccc(-c3cnco3)cc2)CC1 was read as GPR151 ag 0, FBW7 activator 0, MITF primary -8 and TEAD-YAP block 1.
`CC(C)c1ccc(N2C(=O)NC(=O)/C(=C/c3ccc(O)cc3)C2=O)cc1` gave GPR151 ag -2, FBW7 activator 0, MITF primary 12 and TEAD-YAP block 8.
For COc1ccc(Nc2cc(N3CCCC3)c3noc4c3c2C(=O)c2ccccc2-4)cc1 the results were GPR151 ag -1, FBW7 activator 0, MITF primary 2 and TEAD-YAP block -10.
For O=C1ON=C(c2ccc(Cl)cc2)/C1=C\c1ccc2c(c1)OCO2 the results were GPR151 ag 0, FBW7 activator 0, MITF primary 77* and TEAD-YAP block 2.
Screening Oc1c(C(c2ccc(C(F)(F)F)cc2)N2CCCCC2)ccc2cccnc12 (stereo not given) returned GPR151 ag -1, FBW7 activator 0, MITF primary 9 and TEAD-YAP block 83*.
O=c1/c(=C/c2ccc(O)c(Cl)c2)sc2nc3ccccc3n12 was read as GPR151 ag -1, FBW7 activator 0, MITF primary -12 and TEAD-YAP block 53*.
